High-throughput results from PubChem BioAssay.
In the library only some 2.5% were active in any assay of this set; here they are far more common.
WRN helicase inh = qHTS for Inhibitors of WRN Helicase | Bifunctional 3'-5' exonuclease/ATP-dependent helicase WRN (Homo sapiens), Q14191 | WRN helicase unwinding, fluorescent forked duplex, kinetic | Potency, µM (top dose mostly 114 µM), inactives show top-dose activity change, negative = inhibition, most hits filed as inhibitors | 0.46% of 360,000 active; note: % is set by controls: 0 for no effect and ±100 for the full control effect; nearly all actives have a fitted effect of over 55% in size
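Kinetic fluorescence helicase assay: unwinding of a quenched forked DNA duplex (100 nM final) with 2 mM ATP final raises red fluorescence (525/598 nm). Compounds sat 15 min at room temperature with 20 nM WRN beforehand.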
POLB inh = qHTS Assay for Inhibitors of DNA Polymerase Beta; Potency, µM (highest dose often 114 µM), for the others: top-dose activity change, negative = inhibition, usual class: inhibitors; 1.3% of 340,000 active; Pol beta primer extension/strand displacement, fluorescence kinetic; note: % is set by controls: 0 for no effect and ±100 for the full control effect
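Pol beta (10 nM) was preincubated with compound for 15 min at room temperature. The reaction was then started with 50 nM substrate and read immediately and after a further 10 min at room temperature.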
Pol kappa inh = qHTS for Inhibitors of Polymerase Kappa; DNA polymerase kappa (Homo sapiens), Q9UBT6; purified Pol kappa, fluorescent DNA synthesis assay, 10 min; Potency, µM (doses to about 107 µM), inactives show at the top dose activity, negative = inhibition, hits mostly inhibitors; 0.53% of 400,000 active; AID 588579, 2011; note: % is set by controls: 0 for no effect and ±100 for the full control effect
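Pol kappa 10 nM + cpd, 15 min RT; start w/ substrate 50 nM final; fluorescence kinetic read, 0 and 10 min. Neg ctrl: buffer, no enzyme.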
Pol iota inh = qHTS for Inhibitors of Polymerase Iota; Pol iota fluorescent replication assay, 10 min; Potency, µM (doses to about 115 µM), without a hit: top-dose activity, negative = inhibition, usual class: inhibitors; 1% of 390,000 active
Target sequence (Q9UNA4 whole entry, looked up): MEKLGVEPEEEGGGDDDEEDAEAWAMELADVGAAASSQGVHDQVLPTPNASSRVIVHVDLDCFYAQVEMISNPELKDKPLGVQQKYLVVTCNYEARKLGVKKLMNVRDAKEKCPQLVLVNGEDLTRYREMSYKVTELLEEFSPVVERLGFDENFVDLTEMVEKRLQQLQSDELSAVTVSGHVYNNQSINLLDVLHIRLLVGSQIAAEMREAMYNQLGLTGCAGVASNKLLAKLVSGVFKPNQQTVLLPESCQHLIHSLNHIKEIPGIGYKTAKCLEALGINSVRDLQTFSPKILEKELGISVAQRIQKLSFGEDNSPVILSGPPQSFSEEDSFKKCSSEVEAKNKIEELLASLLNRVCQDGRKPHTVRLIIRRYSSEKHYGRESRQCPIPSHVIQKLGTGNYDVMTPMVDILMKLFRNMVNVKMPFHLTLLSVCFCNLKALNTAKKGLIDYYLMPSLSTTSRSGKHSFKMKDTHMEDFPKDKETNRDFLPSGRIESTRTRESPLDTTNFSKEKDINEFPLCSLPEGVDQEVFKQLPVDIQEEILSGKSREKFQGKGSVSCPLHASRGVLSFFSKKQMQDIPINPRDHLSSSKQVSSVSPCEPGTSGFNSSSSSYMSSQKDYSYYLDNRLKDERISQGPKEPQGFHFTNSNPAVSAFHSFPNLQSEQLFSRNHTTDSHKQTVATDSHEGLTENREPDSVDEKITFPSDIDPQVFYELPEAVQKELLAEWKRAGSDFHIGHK
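Pol iota at 10 nM preincubated 15 min with compounds at room temperature; reaction started with fluorescent substrate, 50 nM final. Fluorescence read kinetically at 0 and 10 min; buffer-only wells as negative control.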
POLH inh = qHTS for Inhibitors of Polymerase Eta; 1.2% of 390,000 active; Potency, µM (series often up to 114 µM), without a hit: at the top dose activity change, negative = inhibition, actives largely listed as inhibitors; recombinant Pol eta, fluorescent DNA replication assay; AID 588591, 2011; note: % is set by controls: 0 for no effect and ±100 for the full control effect
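Fluorescent replication assay: 50 nM final substrate added after a 15 min room-temperature compound preincubation with 10 nM enzyme. Signal taken at 0 min and again at 10 min.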
L3MBTL1 block = qHTS Assay for the Inhibitors of L3MBTL1; AlphaScreen L3MBTL1–H3K9me1 peptide binding; 0.66% of 230,000 active; Potency, µM (titrated, usually from 57.1 µM), without a hit: top-dose activity, negative = inhibition, hits mostly inhibitors; note: % is set by controls: 0 for no effect and ±100 for the full control effect; nearly all actives have a fitted effect of over 60% in size
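Displacement of a biotinylated histone H3(1-15) peptide monomethylated at Lys9 (75 nM) from L3MBTL1 (50 nM) was measured by AlphaScreen after a 30 min room-temperature compound incubation; cefsulodin titration served as intraplate control.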
Numbers without * were called inactive; ? = inconclusive; . = no result shown; ! = repeats disagree; [ ] = dose if it differs, or a comment. Calls come from the whole dose curve; as a rule, active = well fitted curve in the direction sought with a large enough effect; inconclusive = small, poorly fitted or top-dose-only effect, or another doubt; inactive = no such curve, though single readings can be large; an effect the other way counts as inactive or inconclusive. Potency is the fitted concentration of half-maximal effect.

SMILES | WRN helicase inh | POLB inh | Pol kappa inh | Pol iota inh | POLH inh | L3MBTL1 block
Cc1nc2c(C(=O)NCCc3ccccc3)c[nH]n2c(=O)c1Cl | -14% | 34% | -5% | 23% | -11% | 0%
O=C(CN1C(=O)C(=O)N(Cc2ccco2)C1=O)Nc1ccccc1 | -19% | . | -31% | ? | 20µM* | -24%
Cc1cc(Cl)c(C)c(S(=O)(=O)N2CCN(C(=O)C3CCCO3)CC2)c1Cl (stereo not given) | -28% | . | -15% | 6% | -7% | 0%
NC(=O)c1cc(NC(=O)c2cc(Br)c(Br)s2)cc(C(N)=O)c1 | -23% | 40µM* | -22% | 5% | -3% | ?
CCCc1c(C(=O)N/N=C(\CC)c2ccccc2)nnn1-c1nonc1N | 9% | . | . | . | -3% | .
Cc1ccc(NC(=O)C2CCCN2S(=O)(=O)c2ccc3nc(-c4ccccc4)[nH]c3c2)cc1F (stereo not given) | . | ? | ? | ? | 79µM* | .
O=C(NNc1nc2c(F)cc(F)cc2s1)C1=COCCO1 | 8% | -1% | -5% | -5% | -14% | 1%
Cc1coc2c(C)c3oc(=O)c(CCC(=O)N(C)CC(=O)O)c(C)c3cc12 | -8% | 79µM* | -39% | 14% | 20µM* | .
NCCCC[C@H]1NC(=O)[C@H](CCC(=O)O)NC(=O)c2cc([N+](=O)[O-])cc(I)c2OCC[C@@H](C(N)=O)NC1=O | 10µM* | -9% | 3.5µM* | 8.9µM* | -98% | -8%
O=C(NCc1ccco1)c1ccccc1F | -23%[57.1 µM] | ? | -29% | ? | 22µM* | .
CN1/C(=C\C(=O)COC(=O)c2ccco2)C(C)(C)c2ccccc21 | -1% | -19% | 4% | 25% | -15% | 20%
Cc1cc(=O)n(C)c(=O)n1CCCCCN1CCCC1 | 3% | 12% | -1% | 18% | -6% | 28µM*
COc1ccc(C2=C(C)C(N3CCC(C(=O)Nc4ccccc4F)CC3)=NS2(=O)=O)cc1 | . | 22µM* | -33% | ? | . | .
COc1ccccc1/C=N/Nc1nncc2ccccc12 | -33%[57.1 µM] | 3% | -12% | 63% | 3% | -11%
O=C(/C=C/c1ccco1)Nc1cccc2cccnc12 | ? | 40µM* | 28µM* | 6.3µM* | 28µM* | ?
COc1ccc(/C=N/Nc2nnc(C)n2N)cc1OC | -6%[11.6 µM] | -27% | -21% | 11µM* | -17% | .
CC(=O)Nc1cccc(-c2nc3ccc(NC(C)=O)cc3[nH]2)c1 | -9% | 45µM* | ? | ? | ? | 14%
O=C(CSc1nc2nn(-c3ccccc3)c(=O)c-2c2n1CCCCC2)c1ccc(O)c(O)c1 | 2.8µM* | . | 4µM* | 2µM* | 1.8µM* | 8.9µM*
Cc1cc(-c2ccccc2)nc2cc(C(=O)NCc3ccco3)nn12 | -33% | ? | ? | ? | 45µM* | .
N#Cc1cccc(NC(=O)COC(=O)c2ccc3c(=O)n4c(nc3c2)CCC4)c1 | . | 18% | . | . | . | -1%
COc1ccc(/C=C2\SC(=Nc3ccccc3OC)NC2=O)cc1 | -10% | 5% | 2% | ? | 79µM* | 3%
O=c1[nH]n2c(=O)c3c([nH]c2c1N=Nc1cccc(C(F)(F)F)c1)CCCC3 | -31% | 18µM* | -28% | -4% | ? | -2%
COc1ccc(-c2cc(C(F)(F)F)n3nc(C(=O)NCC45CC6CC(CC(C6)C4)C5)cc3n2)cc1 | . | ? | -20% | 89µM* | -5% | .
COc1cc(C=C2C(=O)c3ccccc3C2=O)cc(OC)c1OC | -4% | 0% | -11% | 89µM* | -2% | .
S=C(Nc1ccc(Cl)cc1)NC1CCN(Cc2ccccc2)CC1 | -12% | ? | -18% | -3% | -18% | -7%
SMILES | WRN helicase inh | POLB inh | Pol kappa inh | Pol iota inh | POLH inh | L3MBTL1 block
O=C(c1ccnc(Cl)c1)N1CCCC(N2CCN(c3ccccc3F)CC2)C1 (stereo not given) | -5% | 18% | -3% | -11% | -1% | .
CC(=O)Nc1cccc(NC(=O)CSc2ncc(-c3ccccc3)[nH]2)c1 | -8% | 14µM* | -25% | ? | 6% | -6%
Cc1cc(SCc2ccc([N+](=O)[O-])cc2)nc(=O)[nH]1 | -6%[11.6 µM] | ? | -14% | -1% | 25µM* | .
CCOc1ccc(CCNC(=O)CCS(=O)(=O)c2ccc(Br)cc2)cc1OCC | -4% | -22% | 9% | 6% | -5% | .
COC(=O)c1ccc(C(=O)Nc2ccc3nc(-c4cccnc4)[nH]c3c2)cc1 | -4% | 0% | -16% | -4% | 0% | 15%
Cc1ncc([N+](=O)[O-])n1S(=O)(=O)c1cc(Cl)ccc1Cl | -32% | 0% | -2% | 80% | -4% | 6%
Cc1cccc(C)c1NC(=O)Cc1cccs1 | -32% | 40µM* | -14% | ? | ? | 1%
CCCC(=O)Oc1c(Sc2ccc(Cl)cc2)c(C)nn1-c1ccccc1 | . | 14% | 1% | 25µM* | -8% | .
O=C1C=C(Nc2ccccc2O)c2ccccc2C1=O | ? | 10% | -9% | 32µM* | 25µM* | -24%
CN(C)S(=O)(=O)c1ccc(NC(=O)C2CC(=O)N(Cc3ccccc3)C2)cc1 (stereo not given) | -10% | 5% | -1% | 72% | -23% | .
O=C(COC(=O)C1CCN(c2ccc(C(F)(F)F)cn2)CC1)c1ccccc1Cl | -15% | . | -12% | 20% | -19% | 55%
O=C(NCc1ccco1)C(c1ccc(F)cc1)N(CC1CCCO1)C(=O)Cn1nnc2ccccc21 (stereo not given) | 1% | 0.32µM* | -6% | 16% | -17% | .
O=C1NC(=O)/C(=C/c2cc3c(cc2Br)OCO3)S1 | -24% | -18% | 0% | ? | -12% | .
O=C(O[C@@H]1OC2COC(=O)c3cc(O)c(O)c(O)c3-c3c(cc(O)c(O)c3O)C(=O)O[C@@H]([C@H]1O)[C@@H]2O)c1cc(O)c(O)c(O)c1 | ? | 0.16µM* | -99% | ? | -99% | 0.1µM*
COc1cccc(/C=N/Nc2ncnc3c2[nH]c2ccc(C)cc23)c1OC | ? | ? | ? | 13µM* | ? | .
Cc1nc2cc(NC(=O)NCCC3=CCCCC3)ccc2o1 | -3%[57.1 µM] | 7% | 7% | 89µM* | 5% | 11%[11.4 µM]
Cc1ccc(CSC2=Nc3ccccc3C3=NC(CCC(=O)NCc4ccco4)C(=O)N23)cc1 (stereo not given) | 1% | 1% | -10% | 27% | 7% | -1%
CCc1c(C)c2ccc(O)c(CN3CCN(c4cc(Cl)ccc4C)CC3)c2oc1=O | . | -1% | 0% | 51% | -13% | .
O=C(Nc1ccc(F)cc1F)C1CCN(S(=O)(=O)c2ccc3[nH]c(=O)ccc3c2)CC1 | . | -11% | -4%[60.1 µM] | 16% | -19% | .
O=c1c(O[C@@H]2O[C@H](CO)[C@@H](O)[C@H](O)[C@H]2O)c(-c2ccc(O)cc2)oc2cc(O)cc(O)c12 | -8% | . | -25% | ? | 4% | 0%
N#CC(C#N)=C1C=CC=CN1/C(=C\c1ccco1)C(=O)c1ccccc1 | 18µM* | 29% | -5% | -15% | -18% | ?
CCOc1ccc(NC(=O)CN2C(=O)CSC2=O)cc1 | 1% | ? | -10% | -25% | ? | 1%
CCc1ccc([C@@H]2C[C@H]3[C@@H](CN2S(=O)(=O)c2ccc(C)cc2)C(=O)C[C@@H](c2ccc(Cl)cc2)N3S(=O)(=O)c2ccccc2C)cc1 | 0% | . | . | . | -19% | .
